# Sampled rows, rich in hits. Any-hit rate of the full collection: about 3.5%.
# MITF primary: human MITF inhibition, primary screen; 650,000 compounds, 0.91% hits; O75030; AlphaScreen MITF homodimerization, bead proximity signal; AID 1259374; inhibition, % at 2.6 µM; in the data active means inhibition above about 50%;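 further: 0% = vehicle wells with protein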
# GPR151 activ: activates the human receptor GPR151; PathHunter beta-arrestin GPR151 cells, luminescence; Q8TDV0; activation, % at 11.2 µM; 650,000 compounds, 1% hits; in the data active means activation above about 4.9%;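 further: 0% = median of compound wells and 100% = cells with positive control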
# Target sequence (Q8TDV0 whole entry, looked up): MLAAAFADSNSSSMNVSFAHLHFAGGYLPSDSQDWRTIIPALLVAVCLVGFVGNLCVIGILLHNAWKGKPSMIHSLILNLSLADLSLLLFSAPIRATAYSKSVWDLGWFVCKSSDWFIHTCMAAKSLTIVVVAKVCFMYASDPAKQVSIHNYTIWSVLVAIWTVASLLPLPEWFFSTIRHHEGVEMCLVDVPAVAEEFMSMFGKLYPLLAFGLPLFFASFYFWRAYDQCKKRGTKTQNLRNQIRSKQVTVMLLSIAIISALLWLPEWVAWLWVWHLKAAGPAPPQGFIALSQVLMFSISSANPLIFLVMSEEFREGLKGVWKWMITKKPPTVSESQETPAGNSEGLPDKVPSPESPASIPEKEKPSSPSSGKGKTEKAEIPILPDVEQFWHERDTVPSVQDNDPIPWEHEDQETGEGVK
# FBW7 act: human FBW7 E3 ligase activation, primary screen. Q969H0. AlphaScreen FBW7–phospho-cyclin E peptide binding, activator screen. normalized activity (activation), % at 26.1 µM. 650,000 compounds, 0.13% hits; in the data active means normalized activity above about 1.9%;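 further: purified mutant Fbw7 with reduced substrate affinity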
# TEAD-YAP block: TEAD-YAP interaction inhibition. 640,000 compounds, 1.4% hits. HEK-TIYL cells, TEAD-Gal4/YAP UAS-luciferase luminescence. inhibition, % at 9.12 µM; in the data active means inhibition above about 32%;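 further: 0% = median of test compound wells and 100% = reference inhibitor wells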
# GPR151 confirm: confirmation of human GPR151 activators; shares compounds with GPR151 activ; GPR151 PathHunter beta-arrestin cells, luminescence, 90 min; % of EA-reagent control over plate median; activation, % at 11.2 µM; 6,700 tested, under 10 active;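 active means mean percent activation across replicates above the confirmation screen cutoff of 4.91%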
# GPR119 counter: counter-screen for GPR151 activators: effect on human GPR119; shares compounds with GPR151 activ; GPR119 PathHunter beta-arrestin cells, luminescence, 90 min; 0 = compound-well median, 100 = enzyme-acceptor control; activation, % at 11.2 µM; 6,700 compounds, 0.3% hits;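 active means mean percent activation in the counterscreen above 29.09%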;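 further: counterscreen on off-target GPR119 to flag nonselective hits from the GPR151 activator screen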
# Active calls of the source: *; . = no result shown.
SMILES,MITF primary,GPR151 activ,FBW7 act,TEAD-YAP block,GPR151 confirm,GPR119 counter
Nc1ncc(Cc2ccccc2)s1,-7,1,0,4,.,.
Cc1ccc(-c2cc(C(=O)N/N=C/c3cccc(Br)c3)n[nH]2)o1,8,7.5*,0,11,1,-6
CCCN1C(=O)/C(=C\c2nc3ccccc3c(=O)n2-c2ccccc2)c2cc(Br)ccc21,9,-1,0,0,.,.
COc1ccccc1NC(=O)CC(C(=O)O)N(C)C (stereo not given),15,3,0,9,.,.
Cc1ccc(NC(=O)CNC(=O)c2c[nH]c3ccccc23)cc1F,2,5.7*,0,2,0,-5
CCc1c(C)nc(N)n2c(SCC(=O)Nc3ccc(N4CCCC4)cc3)nnc12,6,1,0,24,.,.
O=C(Nc1cccc(O)c1)c1cc([N+](=O)[O-])ccc1Cl,-6,6.4*,0,15,1,1
CC(C)n1c2ccccc2c2n[nH]c(=S)nc21,-14,6.7*,0,-4,0,-1
Cc1cc(C)cc(NC(=O)COc2cccc(C)c2)c1,-17,6.3*,0,5,-1,2
COc1ccc(NC(=O)Cc2ccc(OC)c(OC)c2)c(OC)c1,7,-1,0,4,.,.
CN(C)N1C(N)=C(C#N)C(c2cccc(Cl)c2Cl)C2=C1CCCC2=O (stereo not given),-8,5.1*,0,-18,0,2
Cc1sc(NC(=O)CN(C(=O)c2ccc(Cl)cc2)C2CCCC2)c(C(N)=O)c1C,-15,0,0,20,.,.
Cc1cc(C(=O)Nc2ccc(Br)c(C)n2)ccc1[N+](=O)[O-],16,5.0*,0,-69,-1,-2
Cc1csc(NC(=O)C2CCC(C)(C(=O)O)C2(C)C)n1 (stereo not given),2,7.3*,0,-2,-1,-10
O=C(C1CCC(CNc2c(N3CCCC3)c(=O)c2=O)CC1)N1CCc2ccccc21 (stereo not given),11,5.3*,0,-1,-1,-15
CCOc1cc(CNn2nnnc2N)cc(Cl)c1OCC(=O)NC(C)(C)C,-3,5.2*,0,8,0,-4
CCOCCOC(=O)C1=C(C)Nc2ccc(C)cc2S1,9,13*,0,2,1,11
CC1=C(C(=O)Nc2ccccc2)C(c2ccco2)C(C#N)=C(SCC(=O)Nc2ccc(F)cc2)N1 (stereo not given),16,5.9*,0,4,0,14
COc1ccc(/C=C2\N=C(c3ccccc3OC)OC2=O)c(OC)c1,-3,6.5*,0,-7,0,-2
CC(C)(C)OC(=O)C(Cl)(C(=O)OC(C)(C)C)c1ncc([N+](=O)[O-])cc1[N+](=O)[O-],5,14*,0,55*,0,13
CC1CCN(C(=O)CC(=O)Nc2ccc3nc4n(c(=O)c3c2)CCCCC4)CC1,5,1,0,5,.,.
COC(=O)c1[nH]ncc1Br,8,6.1*,0,3,0,-14
COc1cc(CNCC(C)C)cc(Cl)c1OC,20,0,1,2,.,.
O=C(C1CC12CCN(Cc1nc3ccccc3[nH]1)CC2)N1CCN(c2ccccc2)CC1 (stereo not given),-6,0,0,1,.,.
CCn1c(=O)n(-c2ccccc2C)c(=O)c2c3c(sc21)CN(C(C)=O)CC3,0,9.0*,0,-5,-1,-10
SMILES,MITF primary,GPR151 activ,FBW7 act,TEAD-YAP block,GPR151 confirm,GPR119 counter
COc1ccc(C(=O)NC(=S)NCc2ccccc2)cc1,17,11*,0,-2,0,-2
Cc1cccc(Nc2nc3nonc3n3cnnc23)c1C,-3,5.8*,0,-2,1,6
Cc1cc(NC(=O)CSc2nc3ccccc3c(=O)n2CCC(=O)N2CCN(c3ccccc3)CC2)n[nH]1,-2,2,0,-3,.,.
Cc1cc(N2CCCCC2)nc2ccc(NC(=O)c3cccc([N+](=O)[O-])c3)cc12,2,17*,0,7,1,10
O=C(COc1ccc(Cl)cc1)Nc1ccc2c(c1)C(=O)N(c1ccccc1)C2=O,8,11*,0,9,0,0
O=C1CC(=O)Nc2cc(S(=O)(=O)N3CCn4c3nc3ccccc34)ccc2N1,8,5.9*,0,-6,0,10
CCOC(=O)c1csc(NC(=O)c2cc(Cl)ccc2[N+](=O)[O-])n1,18,1,0,6,.,.
O=C1NC(=S)N(c2ccc(Cl)cc2)C(=O)/C1=C\c1ccoc1,34,-2,0,10,.,.
O=C(NCCN1CCOCC1)c1cccc(-n2ncc3cc(Nc4ccccc4Cl)ccc32)n1,3,4.9*,0,-2,1,-7
O=C(Nc1nc(-c2ccccc2)c(C(=O)c2ccccc2)s1)c1ccccc1[N+](=O)[O-],2,5.0*,0,14,1,9
Oc1ccc(Cl)c2cccnc12,18,-1,0,4,.,.
COCCCNCCOc1ccc(OCc2ccccc2)cc1,47,-2,0,-22,.,.
O=c1c(CN2CCCCC2)coc2ccc(Cl)cc12,2,-1,0,-7,.,.
c1cc2c3c(cccc3c1)C(N1CCOCC1)=NN2,23,-1,0,3,.,.
Cc1c(C(=O)OCCOC(C)C)[nH]c2c1C(=O)CC(C)(C)C2,-4,1,0,-6,.,.
CCOC(=O)c1cnc(OC)[nH]c1=O,-5,0,0,3,.,.
CS(=O)(=O)N(CC(=O)Nc1cccnc1)c1cccc([N+](=O)[O-])c1,8,2,0,-5,.,.
c1ccc(OCCNc2ccnc(-c3ccccc3)n2)cc1,3,-3,0,-36,.,.
COC(=O)C(C)Oc1ccc(/C=C2\Oc3cc(OC)ccc3C2=O)cc1OC (stereo not given),-4,8.8*,0,4,0,10
COc1ccc(S(=O)(=O)NCCC2=CCCCC2)cc1I,0,-1,0,0,.,.
CCN(CC)CCOC(=O)c1ccc(NC(=O)CNC(=O)C2CCCCC2)cc1,10,5.9*,0,10,0,-8
O=C(/C=C/c1ccco1)Nc1ccc(S(=O)(=O)N2CCCCC2)cc1,-13,13*,0,5,-1,-8
CC(C)(C)c1ccc(-c2nc(-c3ccc(Br)cc3)no2)cc1,-3,-1,0,-10,.,.
C/C(=N\NC(=O)c1ccc(F)cc1)c1ccc([N+](=O)[O-])cc1,10,8.1*,0,-25,-1,-14
CCCCOc1ccc(CSc2nncn2N)cc1[N+](=O)[O-],9,5.1*,0,-39,-1,-11
COC(=O)c1ccc(C)c(NC(=O)CN(c2ccc(F)cc2)S(C)(=O)=O)c1,-12,7.1*,0,2,-1,-5
CC(C)[C@@H](CO)Nc1ccc2ncc(-c3ccccc3)n2n1,4,1,1,28,.,.
O=C(O)c1ccc(NC2=C/C(=N/S(=O)(=O)c3ccccc3)c3ccccc3C2=O)cc1,9,-3,0,0,.,.
